Data: article PMC5540273 (PLoS ONE, 2017)

Test system: RIPK4
Conditions: concentration: 1 μM, replicates: in singlicate; n = 1
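Also: KINOMEscan kinase panel screen.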

| Compound | %Inh |
| --- | --- |
| COc1cc(Nc2nccc(N3CCC(NC(=O)Nc4cccc(C(C)=O)c4)C3)n2)cc(OC)c1OC (stereo not shown) [GSK1379753] | 48% |
| CCn1c(-c2nonc2N)nc2c(C#CC(C)(C)O)ncc(OCCCCN)c21.O=C(O)C(F)(F)F.O=C(O)C(F)(F)F [GSK507274] | 0% |
| COc1cc(Nc2nccc(-c3c(-c4cccc(NC(=O)c5c(F)cccc5F)c4)nn4ncccc34)n2)cc(OC)c1OC [GSK327238] | 4% |
| O=C(Nc1n[nH]c2nc(-c3ccc(O)cc3)ccc12)C1CC1 [SB-710363] | 39% |
| O=c1[nH]cc(-c2ccc(N3CCOCC3)cc2)c2sc(-c3cn[nH]c3)cc12 [GSK2276055] | 12% |
| O=C(Nc1cccc(-c2nn3ccccc3c2-c2ccnc(Nc3cccc(F)c3)n2)c1)c1c(F)ccc(F)c1Cl [GSK357952] | 0% |
| CC(C)c1nc(-c2cccc(NS(=O)(=O)c3c(F)cccc3F)c2F)c(-c2ccnc(Nc3ccc(N4CCOCC4)nc3)n2)s1 [GSK2008607] | 15% |
| CC(=O)N1CCN(c2ccc(Nc3nccc(-c4sc(C(C)C)nc4-c4cccc(NS(=O)(=O)c5cccc(Cl)c5)c4)n3)cn2)CC1 [GSK1660437] | 0% |
| O=C(Nc1cccc(-c2nn3ncccc3c2-c2ccnc(Nc3ccccc3)n2)c1)c1c(F)cccc1F [GSK198271] | 10% |
| Cl.c1ccc(-c2ccc3c(Nc4ccc5[nH]ncc5c4)ccnc3c2)nc1 [GW440137] | 23% |
| Cn1cc(-c2[nH]c3cc(NC(=O)[C@H](N)C4CCCCC4)cc4c3c2C=NNC4=O)cn1 | 87% |
| CNC(=O)c1ccccc1Nc1nc(Nc2ccc(N3CCOCC3)cc2)ncc1Cl.Cl [GSK1576028] | 79% |
| c1ccc(-c2cnc3nccnn23)cc1 [AH20685] | 0% |
| CN(C)S(=O)(=O)c1cc(-c2ccc3nccc(-c4cccc(S(N)(=O)=O)c4)c3c2)cnc1N [GSK1669921] | 9% |
| COc1cccc(NC(=O)NC2CCN(c3ccnc(Nc4cc(OC)c(OC)c(OC)c4)n3)C2)c1 (stereo not shown) [GSK1379763] | 49% |
| C[C@@H](Oc1cc(-n2cnc3cc(-c4ccnc(NCCS(C)(=O)=O)c4)ccc32)sc1C(N)=O)c1ccccc1Cl [GSK907232] | 14% |

| Compound | %Inh |
| --- | --- |
| Fc1ccc(-c2ncn(C3CCNCC3)c2-c2ccnc(Oc3ccc(-c4ccccc4)cc3)n2)cc1 [SB-245391] | 34% |
| COc1cccc(C(=O)Nc2cccc(Oc3ccc4nc(NC(=O)C5CC5)cn4n3)c2)c1 | 0% |
| Nc1ncc(-c2cccnc2)c2scc(-c3ccc4c(c3)CCN4C(=O)Cc3ccccc3)c12 [GSK683281] | 16% |
| Cc1occc1-c1ncc(OC[C@@H](N)Cc2c[nH]c3ccccc23)cc1-c1ccc2[nH]nc(C)c2c1.O=C(O)C(F)(F)F [GSK682037] | 0% |
| Nc1n[nH]c2cnc(-c3ccccc3)cc12 [SB-642124] | 25% |
| Cc1ccc(S(=O)(=O)Nc2ccc(Nc3nccc(Nc4cccc5[nH]ncc45)n3)cc2)cc1 [GSK581271] | 0% |
| c1ccc(-c2n[nH]cc2Nc2ccnc3ccccc23)nc1 [GW694077] | 96.4% |
| COc1ccc(Nc2nccc(NCCNC(=O)c3cc4ccccc4s3)n2)cc1 [GSK1379896] | 0% |
| Cc1ccc(F)c(C(=O)Nc2cccc(-c3nn4ccccc4c3-c3ccnc(Nc4cccc(F)c4)n3)c2)c1F [GSK361061] | 4% |
| CC(C)(C)c1ccc2nccc(Nc3cccc(O)c3)c2c1 [GW856795] | 43% |
| COc1cc(Nc2ncc3c(C)nc(-c4cc5ccccc5[nH]4)n3n2)cc(OC)c1OC [GW869516] | 0% |
| COC(=O)Nc1nc2ccc(Oc3ccc(NC(=O)Nc4cc(C(F)(F)F)ccc4F)cc3)cc2n1C.Cl [GW692089] | 0% |
| CCCCc1nn2ncccc2c1-c1ccnc(Nc2ccc(N3CCN(C)CC3)cc2)n1 [GW684941] | 29% |
| O=C(O)C(F)(F)F.O=C(O)C(F)(F)F.O=c1[nH]ccc2nc(N[C@@H]3CCCNC3)nc(Nc3ccc(S(=O)(=O)N4CCOCC4)cc3)c12 [GSK2177277] | 95.9% |
| Cl.Cl.NCC(C(=O)Nc1cc(Br)c(-c2ccnc3[nH]ccc23)s1)c1ccccc1 (stereo not shown) [GSK1269851] | 27% |
